# Screens as filed in PubChem BioAssay.
# D2 ag-1: Beta-Arrestin HTS for Positive Allosteric Modulators of the Human D2 Dopamine Receptor: Agonists; DiscoveRx PathHunter D2 beta-arrestin, luminescence, 90 min; 100% = 57 uM dopamine signal; activation, % (no concentration beside the values); hit rate 0.084% among 360,000; in the data active = activation above about 40%; inconclusive = between about 15% and that limit
# Target sequence (P14416 whole entry, looked up): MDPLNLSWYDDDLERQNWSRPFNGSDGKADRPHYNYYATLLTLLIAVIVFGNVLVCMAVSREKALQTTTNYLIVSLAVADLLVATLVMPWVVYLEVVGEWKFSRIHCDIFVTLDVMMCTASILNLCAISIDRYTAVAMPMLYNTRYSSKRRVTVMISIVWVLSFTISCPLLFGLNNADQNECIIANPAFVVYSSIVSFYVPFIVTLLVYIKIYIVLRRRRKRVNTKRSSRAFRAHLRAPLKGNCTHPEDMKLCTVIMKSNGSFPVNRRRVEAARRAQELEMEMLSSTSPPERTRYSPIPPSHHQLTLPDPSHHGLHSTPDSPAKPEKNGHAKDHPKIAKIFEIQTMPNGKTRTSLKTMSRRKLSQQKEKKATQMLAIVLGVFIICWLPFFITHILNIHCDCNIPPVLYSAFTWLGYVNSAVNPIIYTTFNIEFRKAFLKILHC
#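 DiscoveRx PathHunter D2 beta-arrestin cells (2,100/well) attached overnight, then compound-stimulated 90 min at 37 C in HBSS/10 mM HEPES/0.1% Tween-20 buffer; beta-galactosidase complementation read by luminescence after 1 h at ambient temperature. Dopamine 57 uM final (EC100) as control.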
# D2 ag-2: HTS Assay for Allosteric Agonists of the Human D2 Dopamine Receptor: Primary Screen for Agonists. hit rate 0.53% among 340,000. activation, % at 2 µM. HEK293 T-REx D2 cells, calcium flux agonist mode. D(2) dopamine receptor (Homo sapiens), P14416;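 active = activation over 3 SD above normal in the single-dose calcium agonist read, cut at about 30% in these data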; also: 0% is about no effect
#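 Agonism is scored from calcium flux in a force-coupled, inducible HEK293 cell line expressing D2, read kinetically for 180 s after compound addition against dopamine controls.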
# D2 PAM-1: Beta-Arrestin HTS for Positive Allosteric Modulators of the Human D2 Dopamine Receptor: Potentiators; DiscoveRx D2 beta-arrestin cells, luminescence, 90 min; 100% = 57 uM dopamine signal; AID 624464, 2012; potentiation, % (test concentration not listed); hit rate 0.23% among 360,000; D(2) dopamine receptor (Homo sapiens), P14416; in the data active = potentiation above about 50%; inconclusive = mostly about 30% to 49%
#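 D2 cells co-treated with compound plus 50 nM dopamine (EC20) for 90 min at 37 deg C to detect potentiation. Beta-arrestin recruitment was read as enzyme-fragment luminescence after 1 h at ambient temperature. Full response was set by 57 uM dopamine.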
# D2 antagonist: HTS Assay for Allosteric Antagonists of the Human D2 Dopamine Receptor: Primary Screen for Antagonists; HEK293 TREx D2 cells, calcium flux, dopamine EC80; D(2) dopamine receptor (Homo sapiens), P14416; hit rate 2% among 340,000; inhibition, % at 10 µM; in the data active = inhibition above about 30%; inactive = below that, where a call was filed; also: 0% is about no effect
#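 Inhibition of EC80 dopamine-driven calcium flux, recorded kinetically, defines activity here; cells are a tetracycline-induced HEK293 T-REx line expressing force-coupled D2.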
# D2 PAM-2: HTS Assay for Positive Allosteric Modulators of the Human D2 Dopamine Receptor: Primary Screen for Potentiators | D(2) dopamine receptor (Homo sapiens), P14416 | HEK293 T-REx D2, calcium flux, EC20 dopamine potentiation | potentiation, % at 10 µM | hit rate 0.34% among 340,000 | AID 485347, 2010;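 active = potentiation over 3 SD above the plate norm, cut at about 30% in these data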; also: 0% is about no effect
#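 Potentiation of an EC20 dopamine calcium response measured kinetically over 180 s, after a preceding 180 s compound-only read flagging agonists. Cells: inducible Hek293 Trex D2 line, 4000/well, cultured overnight at 30 C before dye loading.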
# * hit, by the source's call; ? = inconclusive; . = no result given. Hits are enriched below; roughly 2.4% of the tested compounds scored in any of these assays.
SMILES,D2 ag-1,D2 ag-2,D2 PAM-1,D2 antagonist,D2 PAM-2
Cc1cccc(OCC(=O)Nc2ccc3nc(C)sc3c2)c1,-3.3,-0.9,-5.3,-6.7,33.6*
Cc1nn(Cc2ccc(Cl)cc2)c2sc(C(=O)O)cc12,-5.0,-0.2,-6.7,31.6*,-0.3
COc1ccccc1-c1c(C)nn2c(N3CCN(c4ccc(F)cc4)CC3)cc(C)nc12,.,-1.6,.,.,.
Oc1ccc(NCc2ccc(OCc3ccccc3)cc2)cc1,40.2*,-1.0,13.5,-4.8,7.6
O=C(COc1ccccc1Cl)Nc1cnn(Cc2ccccc2)c1,0.7,-0.6,-13.0,-14.1,-2.6
COc1ccc(C2(NC(C)=O)CCN(C(=O)c3ccco3)CC2)cc1,-5.6,-0.1,-8.1,32.9*,9.0
O=S(=O)(/C=C/c1ccccc1)Nc1ccc2c(c1)OCO2,-1.4,-0.2,1.3,34.3*,15.9
Cc1ccc2oc(=O)c3cc(C(=O)NCCCN4CCCC(C)C4)sc3c2c1 (stereo unspecified),-1.5,-0.2,-32.0,42.8*,-17.9
COc1ccc(-n2nc(C(=O)NCCc3ccc(OC)c(OC)c3)c3c4ccccc4n(C)c3c2=O)cc1,.,-1.2,.,.,6.9
CCCN[C@H]1CCc2nc(N)sc2C1,73.7*,.,80.3*,.,.
CCC(=O)Nc1nc2ccc(NC(=O)c3cc(OC)c(OC)c(OC)c3)cc2s1,-1.1,-0.9,7.7,25.3,31.5*
CCOc1nc(-c2ccccc2)ccc1-c1noc(-c2ccc(C)cc2)n1,.,-1.8,.,.,5.9
CCOC(=O)CNC(=O)CSc1ncnc2c1cnn2-c1ccc(C)cc1,1.0,-0.3,-2.8,4.8,-4.7
CC(NC(=O)COC(=O)CSCc1ccccc1)c1ccccc1 (stereo unspecified),0.1,-1.2,-34.7,1.5,2.8
Cc1cc(N2CCCC2)nc(N2C3CCC2CC(O)(c2ccc(F)cc2)C3)n1 (stereo unspecified),.,0.3,.,42.2*,-21.6
CCCn1c(C(=O)OC)cc2c1ccn2-c1ccc(F)cc1,-3.0,0.9,7.7,9.6,31.9*
COc1ccc(C(=O)N(Cc2sccc2C)C2CCS(=O)(=O)C2)cc1 (stereo unspecified),2.9,-0.8,-14.3,37.8*,0.0
Cc1cccc(N2CCN(C(=O)Cn3ncc4c3-c3cc(C)ccc3OC4)CC2C)c1 (stereo unspecified),.,-0.3,.,.,-3.5
COc1ccc(Cl)cc1NC(=O)CSc1nc2ccccc2nc1N1CCCCC1,.,-0.3,.,.,7.6
COc1ccc(/C=C\C(=O)NCC(=O)N/N=C/c2ccc(O)cc2O)cc1,-3.7,-1.7,-22.1,-10.4,-16.5
CN1CCN(C(=O)c2ccc3c(c2)N(Cc2ccc(Cl)cc2)C(=O)c2ccccc2S3(=O)=O)CC1,.,1.9,.,.,-19.6
O=C(NCCS(=O)(=O)N1CCN(c2ccccc2F)CC1)c1ccco1,-1.0,-1.0,10.0,-2.7,-2.6
COCCCNC(=O)c1cc2c(=O)oc3ccc(C)cc3c2s1,.,-0.3,.,.,13.8
C=CCn1c(SCC(=O)Nc2ccc(C(=O)O)cc2)nc2sc(C)c(C)c2c1=O,-2.2,-0.1,-2.1,-2.2,2.6
CCOc1ccc2nc(C)cc(Nc3ccccc3OCC)c2c1,.,-2.7,.,.,-6.4
SMILES,D2 ag-1,D2 ag-2,D2 PAM-1,D2 antagonist,D2 PAM-2
CC(=O)NNC(=S)NCCc1ccccc1,-7.3,1.1,-0.2,48.7*,-2.4
CCc1cccc(C)c1NC(=O)CSc1nnc(C)o1,-0.1,0.7,6.1,0.2,37.3*
CCc1ccc(NC(=O)N(Cc2ccc(C)cc2)Cc2cccn2-c2nnc(N3CCCC3=O)s2)cc1,.,0.0,.,.,-11.3
CCOc1cc(/C=N/Nc2nc(-c3cccc(S(=O)(=O)N4CCCC4)c3)cs2)ccc1O,?,-0.8,118.7*,-5.0,4.7
CC1CCC/C(=N/Nc2ccc([N+](=O)[O-])cc2[N+](=O)[O-])C1 (stereo unspecified),7.3,1.4,74.4*,-6.7,-0.6
Cc1ccc2cc(CN(C(=O)c3cccc(Cl)c3)c3ccccc3)c(=O)[nH]c2c1,.,-0.6,.,.,-7.9
Cc1ccc(CCNC(=O)CCSCc2ccccc2F)cc1,.,1.2,.,.,-7.6
CC(C(=O)Nc1cc(Cl)cc(Cl)c1)N1CCCC1 (stereo unspecified),-0.9,2.0,-12.3,89.1*,-29.6
O=C(NC(=S)N1CCN(c2ccc([N+](=O)[O-])cc2)CC1)c1ccccc1,3.3,-0.3,-1.9,31.0*,-3.3
CC1CCCCN1C(=O)NC12CC3CC(CC(C3)C1)C2 (stereo unspecified),3.0,-0.4,1.5,33.7*,-1.4
C=C(C)CSc1nc2c(c(=O)[nH]c(=O)n2C)n1CCC(C)C,-2.1,-0.6,-2.9,-4.4,34.1*
Cc1cccc(C)c1NC(=O)c1nc(SC(C)C)ncc1Cl,.,-0.4,.,.,0.7
OC(COc1ccccc1)CN1CCN(Cc2ccc3c(c2)OCO3)CC1 (stereo unspecified),1.0,0.9,-6.6,35.9*,-25.2
CCCOc1ccc(C(=O)Nc2ccc(Cl)c(-c3nc4ncccc4o3)c2)cc1,.,0.9,.,.,-5.6
CSc1ccc2c(c1)C(N1CCN(C)CC1)Cc1ccccc1S2 (stereo unspecified),-4.5,1.6,-28.9,81.3*,-26.7
COC(=O)Nc1ccc(C)cc1NC(=O)OC,-2.1,0.9,12.7,-9.0,-5.1
CCN(CC)c1ccc2cc(C(N)=O)c(=O)oc2c1,-10.8,-4.6,5.6,11.4,7.9
NC(N)=NCc1cccc(I)c1,4.9,1.4,-16.9,34.3*,-5.1
O=c1cc(C(Cl)(Cl)Cl)oc2c1ccc1ccccc12,9.8,0.2,85.2*,22.7,-6.6
COc1ccc(NS(=O)(=O)c2cccc(C(=O)NCC(c3ccco3)N(C)C)c2)cc1 (stereo unspecified),0.1,0.3,-39.9,36.5*,-13.4
CSc1ncc(Cl)c(C(=O)Nc2ccc(S(=O)(=O)N3CCC(C)CC3)cc2)n1,.,1.6,.,.,5.6
Cc1ccc(C(NC(N)=O)c2ccccc2)cc1 (stereo unspecified),1.0,0.5,-1.7,39.8*,4.6
CCOc1ccc2nc(N3CCCC(C(=O)Nc4ccc(OC)c(Cl)c4)C3)sc2c1 (stereo unspecified),.,.,.,.,15.5
CCCNC(=O)COc1ncnc2sccc12,7.1,2.1,7.0,33.1*,14.5
